Test [1] in a line: NCI Yeast Anticancer Drug Screen. Data for the rad50 strain (AID 155).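 Further: 0% = growth of vehicle-only cultures of the same strain.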 The note with it: S. cerevisiae rad50 strain growth inhibition, active compounds read high. The essentials: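 A DNA repair-deficient yeast mutant serves as the test organism; compound-induced growth inhibition is calculated against vehicle-treated cells.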
Test [2] is described as follows: NCI Yeast Anticancer Drug Screen. Data for the mec2-1 strain (AID 157). The note with it: S. cerevisiae mec2-1 strain, active compounds read high. The essentials: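 Readout is yeast growth inhibition, normalised to vehicle-treated controls, in the mec2-1 strain exposed to compound.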
Test [3] is described as follows: NCI Yeast Anticancer Drug Screen. Data for the sgs1 mgt1 strain (AID 161).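 Further: 0% = growth of cultures given vehicle only.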 The note with it: S. cerevisiae sgs1 mgt1 strain, active compounds read high. Summed up:
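Percent growth inhibition was derived by comparing compound-exposed mutant yeast with vehicle-exposed cultures. The strain carries alterations in DNA damage repair.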

Test [4] in a line: NCI Yeast Anticancer Drug Screen. Data for the cln2 rad14 strain (AID 165).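 Further: 0% = growth equal to vehicle treated cultures.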 The note with it: S. cerevisiae cln2 rad14 strain, active compounds read high. Summed up: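 Relative to vehicle controls, growth inhibition of compound-treated cln2 rad14 yeast was recorded.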
A short description of test [5]: NCI Yeast Anticancer Drug Screen. Data for the bub3 strain (AID 167). The note with it: S. cerevisiae bub3 mutant strain, active compounds read high. The essentials: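 Inhibition values come from growth of compound-treated mutant yeast normalised to vehicle-treated controls.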
Test [6] can be described thus: NCI Yeast Anticancer Drug Screen. Data for the mlh1 rad18 strain (AID 175). The note with it: S. cerevisiae mlh1 rad18 strain growth inhibition, active compounds read high. Summed up:
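Test agents were incubated with a yeast strain of defined genotype (DNA damage repair defect). Inhibition of growth was derived by comparison with vehicle-exposed cultures.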

The mark [7] stands for this setting: at 5.0 µM (retest, dose inferred, filed as 0.5).
[8] abbreviates: at 50.0 µM (retest, dose inferred, filed as 5.0).

Each structure is given as a SMILES string. This is part of a sample that, as a whole, favours compounds with a hit. Of some 79,000 tested, about 15% had one in any assay. Unmarked numbers belong to inactive results. Calls of active or inactive are those of the source. No stated cut-off is given here; in the data, active means growth inhibition above about 70%; inactive means the rest.

Consider `Nc1c(-c2c(Cl)cccc2Cl)[n+]([O-])c2ccccc2[n+]1[O-]`, for which the growth inhibition in test [1] (setting [7]) is 26%; in test [1] (setting [8]), 99% (active); in test [1] (at 50.0 µM), 75% (active); in test [2] (setting [7]) it was 29%; in test [2] (setting [8]), 99% (active); in test [2] (at 50.0 µM) it was 38.9%. For the same compound, the growth inhibition in test [3] (setting [7]) was 44%; in test [3] (setting [8]) it was 100% (active); in test [3] (at 50.0 µM), 74.7% (active); in test [4] (setting [7]), 28%; in test [4] (setting [8]), 99% (active); in test [4] (at 50.0 µM), 69.3%. Besides, the growth inhibition in test [5] (setting [7]) was 45%; in test [5] (setting [8]), 99% (active); in test [5] (at 50.0 µM), 66.8%; in test [6] (setting [7]), 72% (active); in test [6] (setting [8]), 99% (active); in test [6] (at 50.0 µM), 88.8% (active).
Take `CN(C)CCC(/C=C/c1ccccc1)=N\Nc1c(F)c(F)c(F)c(F)c1F`: the growth inhibition in test [1] (setting [7]) is -2%; in test [1] (setting [8]) it was 8%; in test [1] (at 50.0 µM) it was 58%; in test [2] (setting [7]), -2%; in test [2] (setting [8]), 1%; in test [2] (at 50.0 µM) it was 8.9%. For the same compound, the growth inhibition was 2% in test [3] (setting [7]); -8% in test [3] (setting [8]); 35.4% in test [3] (at 50.0 µM); -3% in test [4] (setting [7]); 6% in test [4] (setting [8]); -3.55% in test [4] (at 50.0 µM). In addition, the growth inhibition is 1% in test [5] (setting [7]); -14% in test [5] (setting [8]); 40% in test [5] (at 50.0 µM); -4% in test [6] (setting [7]); -2% in test [6] (setting [8]); 86.8% (active) in test [6] (at 50.0 µM).
As to `COC(=O)c1nc2ccc([N+](=O)[O-])cc2n1O`, the growth inhibition in test [1] (setting [7]) is -154%; in test [1] (setting [8]), -155%; in test [1] (at 50.0 µM), 2.25%; in test [2] (setting [7]), -54%; in test [2] (setting [8]) it was -59%; in test [2] (at 50.0 µM), 19.8%. In addition, the growth inhibition was -60% in test [3] (setting [7]); -70% in test [3] (setting [8]); 2.95% in test [3] (at 50.0 µM); -53% in test [4] (setting [7]); -60% in test [4] (setting [8]); 36% in test [4] (at 50.0 µM). The growth inhibition in test [5] (setting [7]) is -68%; in test [5] (setting [8]) it was -80%; in test [5] (at 50.0 µM), 4.8%; in test [6] (setting [7]), -116%; in test [6] (setting [8]) it was -111%; in test [6] (at 50.0 µM) it was 4.3%.
As to `O=C(NC(=S)Nc1ncc([N+](=O)[O-])s1)c1ccccc1C(=O)NC(=S)Nc1ncc([N+](=O)[O-])s1`, the growth inhibition was -5% in test [1] (setting [7]); 78% (active) in test [1] (setting [8]); 69.5% in test [1] (at 50.0 µM); 9% in test [2] (setting [7]); 67% in test [2] (setting [8]); 29.6% in test [2] (at 50.0 µM). For the same compound, the growth inhibition in test [3] (setting [7]) is 19%; in test [3] (setting [8]) it was 47%; in test [3] (at 50.0 µM), 80.5% (active); in test [4] (setting [7]) it was -6%; in test [4] (setting [8]), 40%; in test [4] (at 50.0 µM) it was 19.4%. The growth inhibition was -6% in test [5] (setting [7]); 96% (active) in test [5] (setting [8]); 75.8% (active) in test [5] (at 50.0 µM); 4% in test [6] (setting [7]); 87% (active) in test [6] (setting [8]); 79.7% (active) in test [6] (at 50.0 µM).
For `O=C(O)CC(CCCc1ccccc1)C(=O)O` (configuration not stated), the growth inhibition was -1% in test [1] (setting [7]); -3% in test [1] (setting [8]); -7.45% in test [1] (at 50.0 µM); -41% in test [2] (setting [7]); -3% in test [2] (setting [8]); 15.4% in test [2] (at 50.0 µM). The growth inhibition in test [3] (setting [7]) is -1%; in test [3] (setting [8]) it was -4%; in test [3] (at 50.0 µM), -10.8%; in test [4] (setting [7]), -2%; in test [4] (setting [8]) it was -1%; in test [4] (at 50.0 µM) it was 40.9%. The growth inhibition in test [5] (setting [7]) is -5%; in test [5] (setting [8]) it was -7%; in test [5] (at 50.0 µM) it was -1.1%; in test [6] (setting [7]), 0%; in test [6] (setting [8]), -4%; in test [6] (at 50.0 µM), 2.55%.
For the compound `O=CNNC(=O)Nc1ccc(Cl)cc1`, the growth inhibition in test [1] (setting [7]) was 19%; in test [1] (setting [8]) it was 25%; in test [1] (at 50.0 µM) it was -1.5%; in test [2] (setting [7]), 10%; in test [2] (setting [8]) it was 14%; in test [2] (at 50.0 µM), -3.75%. The growth inhibition was 20% in test [3] (setting [7]); 11% in test [3] (setting [8]); -8.8% in test [3] (at 50.0 µM); 32% in test [4] (setting [7]); 19% in test [4] (setting [8]); 22.1% in test [4] (at 50.0 µM). Besides, the growth inhibition was 4% in test [5] (setting [7]); 0% in test [5] (setting [8]); 14.6% in test [5] (at 50.0 µM); 20% in test [6] (setting [7]); 21% in test [6] (setting [8]); 7.2% in test [6] (at 50.0 µM).
With `CC(/C(=N/NC(=O)C(N)=O)c1c(Cl)ccc(Cl)c1O)C1(O)C(=O)Nc2ccccc21` (configuration not stated), the growth inhibition in test [1] (setting [7]) was 9%; in test [1] (setting [8]), 53%; in test [1] (at 50.0 µM), 53.8%; in test [2] (setting [7]), 2%; in test [2] (setting [8]), 29%; in test [2] (at 50.0 µM), 57.4%. The growth inhibition is 9% in test [3] (setting [7]); 53% in test [3] (setting [8]); 52.5% in test [3] (at 50.0 µM); 14% in test [4] (setting [7]); 18% in test [4] (setting [8]); 20.5% in test [4] (at 50.0 µM). For the same compound, the growth inhibition is 4% in test [5] (setting [7]); 52% in test [5] (setting [8]); 44% in test [5] (at 50.0 µM); 9% in test [6] (setting [7]); 32% in test [6] (setting [8]); 86.5% (active) in test [6] (at 50.0 µM).
With `O=S(=O)(O)N=Nc1ccc(O)cc1`, the growth inhibition was 65% in test [1] (setting [7]); 98% (active) in test [1] (setting [8]); 91.5% (active) in test [1] (at 50.0 µM); 1% in test [2] (setting [7]); 99% (active) in test [2] (setting [8]); 94.3% (active) in test [2] (at 50.0 µM). Also, the growth inhibition in test [3] (setting [7]) was 17%; in test [3] (setting [8]), 98% (active); in test [3] (at 50.0 µM) it was 93.2% (active); in test [4] (setting [7]) it was -8%; in test [4] (setting [8]), 98% (active); in test [4] (at 50.0 µM), 91% (active). Moreover, the growth inhibition in test [5] (setting [7]) is -12%; in test [5] (setting [8]), 98% (active); in test [5] (at 50.0 µM), 92.8% (active); in test [6] (setting [7]), 37%; in test [6] (setting [8]) it was 98% (active); in test [6] (at 50.0 µM), 91.5% (active).
In the case of `O=C(NNc1ccc(F)cc1)C12CC3CC(CC(C3)C1)C2`, the growth inhibition in test [1] (setting [7]) is 9%; in test [1] (setting [8]) it was 90% (active); in test [1] (at 50.0 µM), 98.4% (active); in test [2] (setting [7]), 3%; in test [2] (setting [8]), 68%; in test [2] (at 50.0 µM) it was 17.8%. Further, the growth inhibition in test [3] (setting [7]) was 4%; in test [3] (setting [8]), 98% (active); in test [3] (at 50.0 µM) it was 53.2%; in test [4] (setting [7]) it was 4%; in test [4] (setting [8]), 57%; in test [4] (at 50.0 µM), 27.1%. Besides, the growth inhibition in test [5] (setting [7]) is -3%; in test [5] (setting [8]), 97% (active); in test [5] (at 50.0 µM), 98.3% (active); in test [6] (setting [7]), 2%; in test [6] (setting [8]) it was 98% (active); in test [6] (at 50.0 µM), 27.1%.

The values above are taken from PubChem BioAssay (NCI).
